From PubChem BioAssay
Calls of active or inactive are those of the source.

Assay: small-molecule microarray binders of probe aXIP, primary screen, biochemical, NeuroSMM set, 635/667 nm fluorescence (AID 1119);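 also: probe is the protein aXip251-270 applied at 1 µg/mL to compound-printed slides; binding of probe to printed compounds measured as 667 nm fluorescence plus signal to noise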
Details: higher = more signal, called active from +8 up or from −8 down

Composite Z-score, active:
O=C1O[C@@H](c2ccccc2)[C@@H](c2ccccc2)N2[C@@H](c3ccccc3OCCO)[C@]3(C(=O)Nc4ccc(C#CC5(O)CCCCCC5)cc43)[C@@H](C(=O)N3CCCCCCC3)[C@H]12 9.73

Composite Z-score, inactive:
CCOC(=O)C1=CC[C@@H](c2ccccc2)N(S(=O)(=O)c2ccc(C)cc2)[C@@H]1C#N 0.4
C=CCN1C(=O)[C@]2(O[C@H](CCO)[C@@H]([Si](C)(C)c3ccc(OC)cc3)[C@@H]2C)c2cc(N3C(=O)c4ccccc4Oc4ccccc43)ccc21 -0.0467
C=CCOC(=O)[C@H]1[C@@H]2C(=O)O[C@@H](c3ccccc3)[C@@H](c3ccccc3)N2[C@@H](c2ccc(OCCOC(=O)[C@H]3C[C@H]4C(=O)NCC(=O)N4[C@H]3c3ccc(O)cc3)cc2)[C@]12C(=O)Nc1ccccc12 1.19
C=CCOC(=O)[C@H]1[C@@H]2C(=O)O[C@@H](c3ccccc3)[C@@H](c3ccccc3)N2[C@@H](c2ccc(OCCOC(=O)[C@@H]3C[C@@H]4C(=O)N[C@@H](Cc5ccccc5)C(=O)N4[C@@H]3c3ccc(O)cc3)cc2)[C@]12C(=O)Nc1ccc(I)cc12 0.661
CC(C)[Si](C#Cc1ccccc1)(O[C@H](c1ccccc1)c1cn(Cc2ccccc2)nn1)C(C)C 0.708
O=C(NCCN1CCOCC1)[C@@H]1c2ccccc2C(=O)N(CC23CC4CC(CC(C4)C2)C3)[C@H]1c1ccc(CO)cc1 0.864
CCOC(=O)C[C@H]1[C@H](OC(=O)c2ccc(-c3ccccc3)cc2)[C@@H](NC(=O)C2CCCCC2)c2cc(OCCCO)ccc2N1C(=O)Cc1ccc(OC)cc1 0.204
